Screening results: PubChem BioAssay, National Center for Advancing Translational Sciences (NCATS)
Shown are actives, neighbours in structure and some others; about 0.72% of the full set was active somewhere.
PI4K2A block: inhibitors of human PI4K2A; Q9BTU6; purified PI4K2A, ADP-Glo luminescence, 1 h; active compounds read low; activity change, negative = inhibition, % at 76.9 µM; hit rate 0.13% among 420,000; AID 1346378; in the data active means activity change below about -50%; inconclusive means mostly about -30% to -49%;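 further: -100% = wells without enzyme as full effect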
Target sequence (Q9BTU6 whole entry, looked up): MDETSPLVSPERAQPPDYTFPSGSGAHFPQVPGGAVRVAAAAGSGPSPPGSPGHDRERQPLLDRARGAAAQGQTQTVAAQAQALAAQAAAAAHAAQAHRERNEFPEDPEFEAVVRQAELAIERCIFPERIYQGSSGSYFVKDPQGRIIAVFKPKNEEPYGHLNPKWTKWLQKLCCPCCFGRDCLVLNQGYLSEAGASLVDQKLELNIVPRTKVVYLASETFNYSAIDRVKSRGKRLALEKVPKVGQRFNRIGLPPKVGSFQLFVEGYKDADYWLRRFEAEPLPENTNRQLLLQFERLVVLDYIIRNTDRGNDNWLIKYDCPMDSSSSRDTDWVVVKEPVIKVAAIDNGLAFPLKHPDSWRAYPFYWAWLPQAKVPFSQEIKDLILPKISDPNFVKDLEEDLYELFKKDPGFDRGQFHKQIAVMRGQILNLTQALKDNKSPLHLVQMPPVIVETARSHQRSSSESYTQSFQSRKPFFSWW
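PI4K2A activity was measured by ADP-Glo luminescence: enzyme (4 ug/mL stock) and phosphatidylinositol (1.2 mM stock) in Tris pH 7.5/MgCl2/EGTA/Triton X-100 buffer were reacted with ATP (300 microM stock) for one hour at ambient temperature.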
RGS4 inhibitor: inhibitors of human regulator of G protein signaling 4 | P49798 | Transcreener GDP fluorescence polarization, RGS4-accelerated GTP hydrolysis | Potency, µM (doses to about 114 µM), for inactives: at the highest dose activity change, negative = inhibition, hits mostly inhibitors | hit rate 0.039% among 390,000; further: potency means the concentration at half of the fitted maximal effect; nearly all actives have a fitted effect of over 75% in size
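MLSMR compounds (23 nl, pin-transferred) preincubated 10 min at room temperature with a 500nM (2x) first reagent, then RGS4 at 900nM (2x) plus Transcreener GDP mix added; fluorescence polarization (620/688 nm) read before and after 90 min at 30 °C.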
USP2a block: blocks human ubiquitin-specific protease USP2a. O75604. USP2 core, Ub-CHOP2 coupled fluorogenic reporter, 485/531. Potency, µM (top dose mostly 38.3 µM), for the others: at the highest dose activity change, negative = inhibition, hits mostly inhibitors. hit rate 0.01% among 330,000;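 further: potency means the concentration at half of the fitted maximal effect; plate controls were DMSO wells for no effect and full inhibition by NEM control for full effect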
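Cell-free coupled assay: 10nM USP2 core preincubated 30min RT with compound in Tris-HCl pH 8.0/CaCl2/CHAPS buffer, then 25nM Ub-CHOP2 and 25nM reporter substrate; fluorescence (Ex 485/Em 531) read after 60min RT, normalized to NEM inhibition, concentration-response curves fitted.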
Eya2 phos inh: blocks the phosphatase activity of human Eya2; AID 488837; recombinant Eya2, OMFP fluorescence dephosphorylation (OMFP is methylfluorescein phosphate); hit rate 0.006% among 330,000; O00167; Potency, µM (doses to about 76.9 µM), without a hit: at the highest dose activity, negative = inhibition, actives largely listed as inhibitors; further: potency means the concentration at half of the fitted maximal effect
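Eya2 (0.2 uM) preincubated 10 min at ambient with compound, then OMFP substrate added at 50 uM; 10 min reaction in 50 mM HEPES pH 7.5, 50 mM NaCl, 5 uM MgCl2, 0.05% BSA, 1 mM DTT. Fluorescence read at Ex 485/Em 525 nm.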
Six1-Eya2 inh: inhibitors of human Six1/Eya2 interaction. activity change, % (no concentration beside the values). Q15475+O00167. AlphaScreen GST-Six1/His-Eya2 binding, biochemical; active compounds read low. hit rate 0.56% among 360,000; in the data active means activity change below about -65%; inconclusive means mostly about -30% to -63%
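Six1/Eya2 binding was read as AlphaScreen signal after compounds were pinned into GST-Six1 plus His-tagged Eya2 (5X stock 250/500 nM) in pH 8.0 Tris/NaCl/TCEP buffer, beads added, then incubated 1 h, 37 C, dark.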
CtBP-E1A inh: CtBP/E1A binding inhibition. AlphaScreen GST-E1A/His-CtBP binding, 1536-well; active compounds read low. activity change, % (no concentration beside the values). hit rate 0.49% among 340,000. AID 651724; in the data active means activity change below about -65%; inconclusive means mostly about -30% to -63%
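Steps: dispense buffer (Tris pH 8.0, NaCl 300 mM, TCEP 1 mM, BSA, Tween 20); add 5X protein mix (GST-E1A, His-CtBP, 125 nM each); pin 23 nL compound; 2 h at 37 °C, dark; add 5X beads (50 ug/mL); 1 h; read.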
Numbers without * were called inactive; ? = inconclusive; . = not tested or not shown; ! = not confirmed by another sample; [ ] = another dose, or the depositor's remark. Unless noted, the call rests on the fitted dose curve; in most records, active means well fitted curve in the direction sought with a large enough effect; inconclusive means small, poorly fitted or top-dose-only effect, or another doubt; inactive means no such curve, though single readings can be large; an effect the other way counts as inactive or inconclusive. Unless noted, on the % scale 0 is the no-effect control and ±100 the full control effect.

SMILES	PI4K2A block	RGS4 inhibitor	USP2a block	Eya2 phos inh	Six1-Eya2 inh	CtBP-E1A inh
O=C(N/N=C/c1ccc(Br)s1)c1cccnc1	3	16%	1%	-15%	0	-3
CO[C@H]1CN(C)C(=O)c2cc(NC(=O)c3cc(C)on3)ccc2OC[C@@H](C)N(C(=O)C2CC2)C[C@H]1C	-3	.	.	.	1	2
O=C(O)c1c2c(nc3ccc(S(=O)(=O)N4CCC(C(=O)NCc5ccccc5)CC4)cc13)CCCC2	-6	.	.	.	-73*	-23
O=C(c1cccc([N+](=O)[O-])c1)c1ccccn1	-1	-15%	-1%	-17%	1	.
CCCN1CCN(C(=O)Cn2ncc3c4ccccc4n(Cc4cccc(Cl)c4)c3c2=O)CC1	-3	-26%	.	.	.	.
Cc1ccc(C(=O)N/N=C/c2c(O)ccc3ccccc23)cn1	-5	-16%	3%	12%	-74*	.
CC(=O)NC(c1ccccc1)c1cc(Cl)c2cccnc2c1O (stereo unspecified)	-10	-4%	2%	-1%	-87*	-91*
COc1cc(NC(=O)c2ccccc2)c(C)cc1NC(=O)CSc1nnc(COc2ccccc2)n1Cc1ccco1	0	.	.	.	.	.
COc1ccc(CNC(=O)C2CCN(S(=O)(=O)c3ccc4nc5c(c(C(=O)O)c4c3)CC(C)CC5)CC2)cc1 (stereo unspecified)	1	-6%[56.9 µM]	-7%	-7%	-73*	-82*
COc1cc(/C=N/Nc2cc(C)nc(NS(=O)(=O)c3ccccc3)n2)ccc1O	1	14%	4%	16%	-71*	-73*
Cc1ccc(N2C(=O)CSC23C(=O)N(CC(=O)NCCc2ccccc2)c2ccccc23)cc1 (stereo unspecified)	-3	6%	.	.	.	.
Cn1c(SCC2CCCCC2)nnc1-c1ccco1	-12	.	.	.	.	.
Cn1nccc1C(=O)N/N=C/c1c(O)ccc2ccccc12	5	-15%	2%	?	-87*	-83*
Cc1ccc(C)c(-n2cc(CNCCc3cnccn3)c(-c3ccccc3)n2)c1	1	-24%	1%	-13%	0	.
O=C(OCC#CCSc1nnc(-c2cccc3ccccc23)o1)c1cccc(C(F)(F)F)c1	-4	.	.	.	.	.
CCOC(=O)C1(C)CCCN(C(=O)c2ccc(OC)cc2)C1 (stereo unspecified)	1	.	.	.	8	-9
CC1Cc2ccccc2N1C(=O)COC(=O)/C=C/c1cccc(F)c1 (stereo unspecified)	-7	8%	-2%	-4%	-26	-90*
Cc1ccc(C(=O)COC(=O)CCC(=O)Nc2ccc(Oc3cc(C)ccc3C(C)C)cc2)cc1	0	10%	.	.	.	.
S=c1[nH]nc(-c2ccccn2)n1/N=C/c1ccc(Br)s1	-10	?	0%	-2%	-77*	7
CS(=O)(=O)Nc1ccc(N2CCN(c3ccc(C(F)(F)F)cn3)CC2)nc1	-1	17%	2%	-6%	0	-2
Nc1nc(-c2ccccc2)[nH]c(=O)c1N=O	-5	-9%	4%	-15%	?	.
O=C(Nc1nccs1)c1nc[nH]c1C(=O)N1CCN(c2ccccc2)CC1	-11	-17%	8%	9%	-78*	-71*
CC1OC1c1ccc(-c2ccc(C3OC3C)cc2)cc1 (stereo unspecified)	-6	19%	.	.	-15	-86*
CCCCC(=O)NC(c1cccs1)c1cc(Cl)c2cccnc2c1O (stereo unspecified)	6	-18%	8%	-25%	?	.
CCOC(=O)N1CCN(c2cc(NCCC(=O)O)c3c4c(onc24)-c2ccccc2C3=O)CC1	-57*	?	?	?	-69*	-70*
CCCC(=O)NC(c1ccc(OC)c(OC)c1)c1cc(Cl)c2cccnc2c1O (stereo unspecified)	1	-25%	-4%	7%	-72*	-79*
O=C1/C(=C/C=C/c2ccco2)SC(=S)N1c1ccc(O)cc1	-19	7%[11.4 µM]	?	-18%	?	?
O=c1nc(N/N=C/c2ccccn2)cn[nH]1	-14	-10%	10%	11%	-91*	-91*
COc1ccccc1C(=O)NC(=S)/C=C1/N(C)c2ccccc2C1(C)C	-7	?	-9%	-1%	-73*	-74*
O=c1cc(-c2ccccc2)oc2cccc(O)c12	4	8.4µM*!	.	.	0	0
